Laboratory results taken from PubChem BioAssay AID2284356 (EPA ToxCast).
Results filed as inconclusive are left out. Activity calls are given as the source filed them. The calls were made as follows: active = hit-call score of the fitted dose curve at least 0.9, where 1 is the maximum; inconclusive = response in the unintended direction; inactive = score below 0.9.

Biological target: zebrafish Estrogen Receptor (ER1), esr1 (gene 259252) (UniProt P57717)
Test: ATG_zfER1_EcoTox2: Attagene TRANS-FACTORIAL EcoTox-2 HepG2 Assay for zebrafish Estrogen Receptor (ER1)
Procedure: ATG_EcoTox2 is a cell-based, multiplexed assay created by modifying the existing Attagene TRANS-FACTORIAL system to include a panel of nuclear receptors from some or all the following species: human (Homo sapiens), african clawed frog (Xenopus laevis), rainbow trout (Oncorhynchus mykiss), japanese medaka (Oryzias latipes), and zebrafish (Danio rerio). The ECOTOX2-FACTORIAL format uses HepG2, a human liver cell line, with measurements taken at 24 hours after chemical dosing in a 24-well plate. ATG_zfER1_EcoTox2 is one of 29 assay components calculated in the ATG_EcoTox2 assay. It is designed to make measurements of mRNA induction, a form of inducible reporter, as detected with fluorescence intensity signals by Reverse transcription polymerase chain reaction (RT-PCR) and Capillary electrophoresis technology.The assay endpoint ATG_zfER1_EcoTox2 was analyzed in the positive analysis fitting direction relative to DMSO as the negative control and baseline of activity. Using a type of inducible reporter, measures of mRNA for gain-of-signal activity can be used to understand the reporter gene at the transcription factor-level as they relate to the gene ER. Furthermore, this assay endpoint can be referred to as a primary readout, because this assay has produced multiple assay endpoints where this one serves a reporter gene function. […]

Chain of zebrafish Estrogen Receptor (ER1), esr1 (gene 259252) (P57717 whole entry, looked up): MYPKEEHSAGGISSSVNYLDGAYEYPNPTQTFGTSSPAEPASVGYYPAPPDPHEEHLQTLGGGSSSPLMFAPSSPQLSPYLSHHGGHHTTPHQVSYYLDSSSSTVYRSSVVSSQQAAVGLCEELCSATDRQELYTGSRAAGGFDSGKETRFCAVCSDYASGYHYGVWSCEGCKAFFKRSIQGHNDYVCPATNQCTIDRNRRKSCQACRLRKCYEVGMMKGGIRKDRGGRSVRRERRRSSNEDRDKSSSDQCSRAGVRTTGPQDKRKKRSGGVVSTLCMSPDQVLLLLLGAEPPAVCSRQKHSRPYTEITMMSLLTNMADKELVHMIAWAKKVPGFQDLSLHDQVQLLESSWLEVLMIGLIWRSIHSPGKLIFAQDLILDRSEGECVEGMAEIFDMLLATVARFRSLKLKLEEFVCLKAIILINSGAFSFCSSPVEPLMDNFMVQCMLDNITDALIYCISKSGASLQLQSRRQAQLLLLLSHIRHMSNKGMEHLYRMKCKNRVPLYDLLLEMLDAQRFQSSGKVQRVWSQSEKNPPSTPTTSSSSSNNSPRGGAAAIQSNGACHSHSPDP

With O=S(=O)(O)C(F)(F)C(F)(F)C(F)(F)C(F)(F)C(F)(F)C(F)(F)F the outcome was “inactive”.
